Results: PubChem BioAssay AID1429 (The Scripps Research Institute Molecular Screening Center, 2008)
The list shows a part of the results. Activity calls are given as the source filed them.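 How the source made its calls: active means inhibition above the hit threshold that was computed for the earlier primary screen (cut at about 30% in these data); inactive means the rest.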

What follows are compounds tested against Sphingosine 1-phosphate receptor 3 (Homo sapiens) (UniProt Q99500) (assay: blockers of human S1P3 signalling – cell-based, confirmation (AID 1429;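 further: 0% = S1P-stimulated wells and 100% = unstimulated DMSO-only wells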)). Details: CHO S1P3 NFAT-BLA reporter, FRET, antagonist mode; at 4.98 µM; hits give high values.
Sequence of Sphingosine 1-phosphate receptor 3 (Homo sapiens) (Q99500 whole entry, looked up): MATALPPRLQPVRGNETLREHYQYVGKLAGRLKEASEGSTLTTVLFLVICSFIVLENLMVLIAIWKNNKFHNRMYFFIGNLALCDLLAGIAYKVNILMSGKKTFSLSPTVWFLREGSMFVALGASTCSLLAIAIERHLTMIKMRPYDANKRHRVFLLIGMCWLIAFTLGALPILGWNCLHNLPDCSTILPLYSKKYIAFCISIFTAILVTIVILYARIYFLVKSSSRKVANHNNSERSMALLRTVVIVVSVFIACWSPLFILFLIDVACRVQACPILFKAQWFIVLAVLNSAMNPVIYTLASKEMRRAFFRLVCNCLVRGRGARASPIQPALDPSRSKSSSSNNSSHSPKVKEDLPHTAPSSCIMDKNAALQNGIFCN
`CCOC(=O)C1=C(C)N=C2c3ccccc3C(=O)C2C1c1ccc(Br)cc1` (stereo not given) was tested, and the inhibition was 77.8% (active). For `Cc1ccc(NC(=O)CN(C)CC(=O)Nc2cccc(F)c2)cc1[N+](=O)[O-]`, the inhibition was 12.6% (inactive). With `O=C(N/N=C/c1coc2ccccc2c1=O)c1cc2ccccc2o1` the inhibition was -18.6% (inactive). For `Nc1c(C(=O)c2cccs2)sc2nsc(SCCN3CCCCC3)c12`, the inhibition was 18.8% (inactive). `CC(=O)c1c(C)[nH]c(C(=O)COC(=O)c2cccc(S(=O)(=O)N(C)c3ccccc3)c2)c1C` was tested, and the inhibition was 10.9% (inactive). In the case of `S=C(NCCc1ccccc1)NCC1CCCO1` (stereo not given), the inhibition is reported as -4.63% (inactive). With `CCN1/C(=C\c2ccc3ccccc3[n+]2CC)Sc2cc(C)ccc21` the inhibition was 10.8% (inactive). In the case of `CC[C@H]1CN2CCc3cc(OC)c(OC)cc3[C@@H]2C[C@@H]1C[C@H]1NCCc2cc(OC)c(OC)cc21`, the inhibition is reported as 109% (active). In the case of `CSc1ccc(CN(C)CC(=O)NCc2ccc(F)cc2)cc1`, the inhibition is reported as -9.96% (inactive). For `CC(C)Oc1ccccc1C(=O)NC(CO)C(=O)O` (stereo not given), the inhibition was -23.6% (inactive).
